Among all 1,300 compounds or so, about 100 (7.7%) were called active. About 19% were inconclusive and are not listed. Calls come from the whole dose curve; as a rule, active = well fitted activation curve with a large enough effect; inconclusive = small, poorly fitted or top-dose-only effect; inactive = no such curve, though single readings can be large or run the other way. These entries were drawn from the full list. A call without a number means that no potency is given here.
Potency is the fitted concentration of half-maximal effect.

Luciferin 4-monooxygenase (Photinus pyralis), sequence (P08659 whole entry, looked up): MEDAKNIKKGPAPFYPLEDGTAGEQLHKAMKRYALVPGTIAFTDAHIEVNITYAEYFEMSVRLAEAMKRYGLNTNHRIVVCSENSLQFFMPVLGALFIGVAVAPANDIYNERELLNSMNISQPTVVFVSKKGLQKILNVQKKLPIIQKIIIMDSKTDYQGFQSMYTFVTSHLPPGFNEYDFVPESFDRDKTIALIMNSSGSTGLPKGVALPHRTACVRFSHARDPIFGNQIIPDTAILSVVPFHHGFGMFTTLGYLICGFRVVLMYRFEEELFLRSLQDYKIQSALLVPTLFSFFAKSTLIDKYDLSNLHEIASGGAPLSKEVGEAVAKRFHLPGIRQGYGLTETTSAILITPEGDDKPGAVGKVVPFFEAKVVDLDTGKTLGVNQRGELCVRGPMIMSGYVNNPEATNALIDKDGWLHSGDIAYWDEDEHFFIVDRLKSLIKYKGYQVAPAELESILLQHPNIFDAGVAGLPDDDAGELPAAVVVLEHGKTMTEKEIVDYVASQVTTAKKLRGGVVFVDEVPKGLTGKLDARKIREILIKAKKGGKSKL

In this assay the target is Luciferin 4-monooxygenase (Photinus pyralis) (UniProt P08659). In words: Firefly luciferase (FLuc-C-HiBiT) SDR gain of signal screen - without ATP. Note: nearly all actives have a fitted effect of over 55% in size. The note with it: Purified FLuc-C-HiBiT, Nano-Glo HiBiT luminescence, no ATP; series mostly up to 32.7 µM. From the text:
PI: James Inglese Ph.D. National Center for Advancing Translational Sciences (NCATS), National Institute of Health (NIH), Maryland Discovery and optimization of novel protein-binding ligands underlies many of the methods and applications of biology, drug discovery, clinical diagnostics, and environmental toxicology. Assays for detecting the interaction of, for example, a molecule with a macromolecular target also referred to here as the target of interest (TOI) is dependent on a compatible output technology. Depending on the nature and knowledge surrounding the TOI, whether a receptor, enzyme, regulatory subunit or scaffold, or a sequence-defined nucleic acid folded into a complex tertiary structure, assay strategies can vary widely. Here we exploit ligand-biased changes in the structural dynamics of the target protein to control reporter alpha complementation allowing a non-competitive, non-functional, non-separation measure of ligand-target interaction. […] Secondly, we show the specificity and sensitivity of the SDR for the Abelson tyrosine kinase (ABL1) compared to the serine/threonine protein kinase A, using an enriched chemical library of 128 compounds selected, in part, for activity annotated with ABL1 kinase activity using the Pharos database (3). References: (1) A. S. Dixon et al., NanoLuc Complementation Reporter Optimized for Accurate Measurement of Protein Interactions in Cells. ACS Chem Biol 11, 400-408 (2016). […] Chemistry & Biology, 19, 1060 - 1072 (2012). (3) K. J. Kelleher et al., Pharos 2023: an integrated resource for the understudied human proteome. Nucleic Acids Res 51, D1405-D1416 (2023).
1. Reagent. Dispense 4 uL FLuc-C-HiBiT enzyme-buffer solution per well at a final enzyme concentration of 10 nM with or without 10 uM ATP into columns 2-48 of white, solid bottom medium bind 1536-well plates (Greiner Bio-One) by BioRaptr 2. Dispense respective buffer without enzyme at 4 uL/well in column 1 of assay plates. 2. Compounds. Library compounds and PTC124 control added at 23 nL per well, transfer by Pin Tool. 3. Incubation. Incubate enzyme and compounds at room temperature for >30 min, protect from light. 4. Reagent. (SDR assay) Add 3 uL/well of Nano-Glo HiBiT reagent (Promega) to assay plates for SDR assay without ATP. 5. Incubation. Incubate enzyme and substrate or detection reagent at room temperature for 5-10 min, protect from light. 6. Detector. HiBiT SDR assay measured using CCD-based camera (ViewLux) with settings as follows: Exposure, 1 sec; Gain, High; Speed, Slow; Binning, 2X. REFERENCES: Inglese J, Shamu CE and Guy RK, Reporting data from high throughput screening of small molecule libraries, Nature Chemical Biology, 2007, 3(8): 438-441. doi.org/10.1038/nchembio0807-438.
(In general: The HiBiT peptide binds its large partner to form an active luciferase.)
Regarding `Oc1ccc(-c2nc(C3CC3)nc3c2CCN(Cc2cccc(F)c2)CC3)cc1`, the Potency result is “inactive”.
In the case of `CN1CCN(C[C@@H]2CN(C(=O)CCCc3ccccc3)C[C@@H]2CO)CC1`, the Potency result was “inactive”.
Turning to `Cc1ccc(-c2nc(C(=O)N(C)Cc3ccccc3)no2)cc1`, the Potency result was “inactive”.
As to `COc1ccc(-c2cc(N3CCCC(NC(=O)c4ccsc4)C3)n[nH]2)cc1` (centres undefined), the Potency result is “inactive”.
For the compound `Cc1ccc(-n2ncc3c(N4CCC(C(N)=O)CC4)ncnc32)cc1`, the Potency entry is “inactive”.
With `Cc1ccc(C2Cn3nnc(C(=O)N4CCC(C(=O)NCCc5ccccc5)CC4)c3CO2)cc1` (centres undefined), the Potency result is “inactive”.
Under `COc1ccc(C)cc1NC(=O)Nc1cccc(-c2ccc(N3CCCCC3)nn2)c1` stands 8.81 µM (active).
As to `O=C(NCC1CC1)C1CCN(C(=O)c2ncn3c2COC(c2ccccc2)C3)CC1` (centres undefined), the Potency result was “inactive”.
As for `Cc1cccc(C(=O)Nc2ccc(-c3nc4ccccc4s3)c(C)c2)c1`, the Potency result is “inactive”.
On to `Oc1cccc(-c2cc3c(cn2)CN(Cc2cccnc2)CCN3)c1`, for which the Potency result was “inactive”.
Under `CC(C)C(=O)Nc1cc(-c2nc3ccccc3s2)ccc1Cl` stands “inactive”; under `Cc1nn(-c2ccc(C(C)(C)C)cc2)c(C)c1[C@@H]1C=C[C@@H](NC(=O)c2ccco2)C1`, “inactive”.
With `Cc1nn(-c2ccc(C(C)C)cc2)c(C)c1[C@@H]1C=C[C@@H](NC(=S)NCC(C)C)C1`, the Potency entry was “inactive”.
On to `CN1c2cc(C(=O)Nc3ccccc3)ccc2C(=O)N2CCCCCC21` (centres undefined), for which the Potency entry was “inactive”.
As to `O=C(NCc1ccc(F)c(Cl)c1)C1CCN(C(=O)c2ncn3c2COC(c2ccccc2)C3)CC1` (centres undefined), the Potency result is “inactive”.
Turning to `O=C(NCc1ccccc1)C1CCN(C(=O)c2ncn3c2COC(c2ccccc2)C3)CC1` (centres undefined), the Potency result was “inactive”.
`OCC1CCCN(c2ncnc3c2cnn3-c2ccccc2)C1` (centres undefined): the Potency is 1.76 µM (active).
Turning to `O=C([C@@H]1C[C@@H](O)[C@H](O)[C@@H]2NC(=S)N(c3ccc(OC(F)(F)F)cc3)[C@@H]21)N1CCCCC1`, the Potency entry is “inactive”.
For the compound `OC1(CN2CCCCC2)CCN(c2nc3ccccc3s2)C1` (centres undefined), the Potency entry is “inactive”.
In the case of `COc1ccc(-c2nc3ccccc3s2)cc1NC(=O)COc1ccccc1C`, the Potency result was “inactive”.
On to `CCNC(=O)C1C(c2cccc(NC(=O)c3ccc(OC)cc3)c2)OC(=O)N1Cc1ccc(C)cc1` (centres undefined), for which the Potency entry was “inactive”.
Next, `COc1ccc(CC(=O)Nc2ccc(-c3nc4ccccc4s3)c(C)c2)cc1`: “inactive”; `CC(=O)c1nn(-c2ccc(OC(F)(F)F)cc2)nc1Nc1ccccc1`: “inactive”.
On to `Cc1cccc(-c2cccc(NC(=O)C3CCCN(C(=O)CC(F)(F)F)C3)c2)c1` (centres undefined), for which the Potency entry was “inactive”.
Take `Cc1ccc(Cl)cc1-n1ncc2c(N3CCC(C(N)=O)CC3)ncnc21`: the Potency entry is “inactive”.
As for `Cc1cc(C)n(CCC(=O)N2CCC(Cc3noc(C4CC4)n3)C2)n1` (centres undefined), the Potency result was “inactive”.
Under `OCCN1CCN(c2nc(N3CCCCC3)c3cnn(-c4ccc(Cl)cc4)c3n2)CC1` stands “inactive”; under `CC(=O)Oc1ccccc1C(=O)Nc1ccc(-c2nc3ccc(C)cc3s2)cc1`, “inactive”.
In the case of `Cn1ccnc1CN1CCc2nc(C(=O)Nc3ccccc3)oc2CC1`, the Potency result is “inactive”.
For `Cc1ccc(-c2nnc(SCc3ccccc3C)o2)cc1`, the Potency result was “inactive”.
As to `CNc1nc(C(=O)NCc2ccc3[nH]c(-c4ccc(F)cc4)c(C)c3c2)cs1`, the Potency result was “inactive”.
In the case of `Cc1nnn2c(C(=O)NC3CC3)cccc12`, the Potency entry was “inactive”.
Take `CC(=O)c1ccc(NC(=O)CSc2nnc(NC(=O)Nc3ccccc3)s2)cc1`: the Potency result is “inactive”.
With `O=C(CSc1ccc(F)cc1)Nc1ccccc1-c1nc2ccccc2s1`, the Potency entry is “inactive”.
For the compound `O=C(/C=C/c1ccccc1)Nc1cc(-c2nc3cc(Cl)ccc3o2)ccc1Cl`, the Potency entry was “inactive”.
With `O=C(NC1CCN(c2cc(-c3ccc(F)cc3)[nH]n2)C1)c1cc2ccccc2[nH]1` (centres undefined), the Potency result is “inactive”.
`OCc1cccc(-c2cc3c(cn2)CN(Cc2ccccc2)CCN3)c1`: the Potency result was “inactive”.
Consider `C[S+](=O)([O-])CCn1ncc2cc(OCc3cccc(-c4ccccc4)c3)ccc21`, for which the Potency entry was “inactive”.
Turning to `Cc1cc2nn(-c3ccc(Cl)cc3)nc2cc1NC(=O)C(C)C`, the Potency result was “inactive”.
Next, `Cc1ccc2cc(CN3CCN(CC(N)=O)CC3)c(-c3cccs3)nc2c1`: “inactive”; `CCc1cccc(NC(=O)c2cc(-c3ccccc3)n[nH]2)c1`: “inactive”; `COc1cc(F)ccc1-c1ccc(COc2ccc3c(cnn3CCC(=O)O)c2)cc1`: “inactive”.
For the compound `Cc1ccc(C(=O)Nc2ccc(-c3nc4ccccc4s3)c(O)c2)cc1`, the Potency result was “inactive”.
Next, `Cc1nn(-c2ccc(C(C)C)cc2)c(C)c1[C@@H]1C=C[C@@H](NC(=O)Nc2ccccc2)C1`: “inactive”; `COc1cccc(-c2nc3ccc(-c4ccc5c(c4)OCO5)cc3o2)c1OC`: “inactive”; `Cc1nn(-c2ccc(C(C)C)cc2)c(C)c1[C@@H]1C=C[C@@H](NC(=O)CC2(CC(=O)O)CCCC2)C1`: “inactive”.
As for `O=C(COc1ccc(Cl)cc1)Nc1ccc(-c2nc3cc(Cl)ccc3o2)c(O)c1`, the Potency result was “inactive”.
For `Cc1ccc(Nc2c(-c3ccc(N(C)C)cc3)nc3nc[nH]n23)cc1`, the Potency result is “inactive”.
As to `COc1ccccc1OC1(C(=O)O)CCN(c2ncnc3nc[nH]c23)CC1`, the Potency result was “inactive”.
As for `O=C(CCCc1ccccc1)N1CCC2(CC1)CC(O)CCO2` (centres undefined), the Potency entry is “inactive”.
Consider `Fc1ccc(Nc2nc(-c3ccccc3F)no2)cc1`, for which the Potency entry is “inactive”.
Turning to `CC(=O)Nc1ccc(NC(=O)CCCc2nc(-c3ccc(C(C)(C)C)cc3)no2)cc1`, the Potency entry is “inactive”.
Regarding `O=C(Nc1ccccc1)c1nc2c(o1)CCN(Cc1cccc(Cl)c1)CC2`, the Potency entry was “inactive”.
For the compound `CCOC(=O)C1CCN(C(=O)c2cccc3c2CCN3C(=O)Nc2ccccc2)CC1`, the Potency entry is “inactive”.

Source of the values: PubChem BioAssay AID1963318 (National Center for Advancing Translational Sciences (NCATS), 2024).
